The campaign covered roughly 310,000 compounds. About 14,000 (4.5%) showed an effect of 50% or more. Effects have a minus sign here. This is one part of a sample in which strong results are shown more often than they occur.
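Also: peak tail current of the secondary pulse compared with the same well before compound.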

The target of this experiment is human ether-à-go-go-related gene (hERG) potassium channel (human, UniProt Q12809). Kind of experiment: primary screen, population patch clamp on CHO cells stably expressing hERG; higher = less effect of the substance.
Chain of human ether-à-go-go-related gene (hERG) potassium channel (Q12809 whole entry, looked up): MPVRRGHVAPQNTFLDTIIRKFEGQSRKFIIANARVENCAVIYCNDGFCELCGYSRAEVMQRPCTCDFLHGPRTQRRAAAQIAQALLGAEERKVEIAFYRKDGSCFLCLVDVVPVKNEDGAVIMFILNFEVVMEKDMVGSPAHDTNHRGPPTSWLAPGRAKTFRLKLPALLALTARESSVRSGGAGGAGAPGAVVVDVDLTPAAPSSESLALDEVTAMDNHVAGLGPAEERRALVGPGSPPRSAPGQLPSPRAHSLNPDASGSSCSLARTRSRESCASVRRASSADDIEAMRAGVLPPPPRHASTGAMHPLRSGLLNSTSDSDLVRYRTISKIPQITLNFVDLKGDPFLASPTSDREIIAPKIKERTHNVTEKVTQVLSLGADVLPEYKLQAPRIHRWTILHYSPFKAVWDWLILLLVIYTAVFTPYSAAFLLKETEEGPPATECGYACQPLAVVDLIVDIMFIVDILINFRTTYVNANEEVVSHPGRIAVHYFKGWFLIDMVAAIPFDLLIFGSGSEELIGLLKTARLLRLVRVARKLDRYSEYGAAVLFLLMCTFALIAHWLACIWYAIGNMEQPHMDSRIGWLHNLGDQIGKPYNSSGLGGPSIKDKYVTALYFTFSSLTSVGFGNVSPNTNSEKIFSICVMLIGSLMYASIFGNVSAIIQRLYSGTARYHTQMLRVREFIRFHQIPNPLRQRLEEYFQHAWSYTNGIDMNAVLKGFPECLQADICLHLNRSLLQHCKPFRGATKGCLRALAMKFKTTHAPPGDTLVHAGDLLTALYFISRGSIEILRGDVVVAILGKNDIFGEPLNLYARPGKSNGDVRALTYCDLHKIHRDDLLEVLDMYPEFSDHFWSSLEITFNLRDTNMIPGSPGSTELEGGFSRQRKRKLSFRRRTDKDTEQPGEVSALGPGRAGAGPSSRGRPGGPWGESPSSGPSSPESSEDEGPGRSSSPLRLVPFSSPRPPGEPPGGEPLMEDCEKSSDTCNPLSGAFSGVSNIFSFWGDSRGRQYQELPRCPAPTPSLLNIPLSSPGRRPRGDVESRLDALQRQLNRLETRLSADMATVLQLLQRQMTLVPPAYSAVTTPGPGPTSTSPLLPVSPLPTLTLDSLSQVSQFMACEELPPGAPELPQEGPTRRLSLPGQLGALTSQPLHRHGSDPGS
With `CC(=O)N1c2ccc(S(=O)(=O)NCCC(=O)NCCc3cccc(C)c3)cc2CC1C` (stereo not shown), the “hERG current change (%, negative = inhibition) at 10uM” value is recorded as -4.31%. Take `Cc1nn(C)c(Oc2ccccc2)c1CCNC(=O)CCl`: the “hERG current change (%, negative = inhibition) at 10uM” value was 35.6%.

Turning to `CCCOc1ccc(N2C(=O)CC(NCC(=O)OCC)C2=O)cc1` (stereo not shown), the “hERG current change (%, negative = inhibition) at 10uM” value was 8.44%. Next, `O=C(Cn1cnc2ccccc21)Nc1ccc(F)c(F)c1`: 8.41%. Next, `CCOc1ccccc1C(=O)Nc1ccsc1C(=O)OC`: -0.813%; `COc1ccc(C2C(C(=O)Nc3ccc(OC)c(OC)c3)c3ccccc3C(=O)N2C)cc1` (stereo not shown): 27.7%; `O=C(NCCCN1CCOCC1)c1sc2cc(Cl)ccc2c1Cl`: -69.6%. With `Cc1ccc(CNC(=O)C2CC3Cn4c(nc5ccccc54)C3N2C)o1` (stereo not shown) the figure was -0.36%; with `Cc1nc(C(=O)O)nn1-c1ccc([N+](=O)[O-])cc1`, 2.84%; with `NC(N)=Nc1nc(-c2ccccc2)c2ccccc2n1`, -40.1%.

For the compound `O=C(NCCCN1CCOCC1)c1ccc(Sc2ccc(F)cc2)c([N+](=O)[O-])c1`, the “hERG current change (%, negative = inhibition) at 10uM” value is reported as -33.3%. With `O=C(c1ccccc1)N1CCC(c2nc(-c3ccc(S(=O)(=O)N4CCOCC4)cc3)no2)CC1` the figure was -60.8%; with `COC(=O)c1cccnc1SCc1ccccc1`, -14.9%; with `CCOC(=O)c1ccc2c(c1)n(CCO)c(C)[n+]2CC.[I-]`, 10.6%. Next, `CCNc1nc(OC)nc(SCC(=O)Nc2ccccc2)n1`: 17.2%. Turning to `O=[N+]([O-])c1ccc(CN2CCSCC2)cc1`, the “hERG current change (%, negative = inhibition) at 10uM” value amounted to 15.5%. Next, `C/C(CCc1oc2ccc(Cl)cc2c1-c1ccc(C)o1)=N\O`: 22.9%; `O=C(CN1CCN(c2ccc(O)cc2)CC1)NC(c1ccccc1)c1ccccc1`: -50.8%. With `Cc1cccc(C)c1NC(=O)c1ccc(-n2cnnn2)cc1` the figure was -44.2%; with `COc1ccc(C(=O)c2nc3ccccc3n2C(C)C)cc1OC`, -16.5%. With `Cl.OC(COc1ccc(Cl)cc1)CN1CCCCC1` (stereo not shown) the figure was -61.9%. As to `CCCC(=O)Nc1cc(C(=O)O)ccc1S(=O)(=O)c1ccc(C)cc1`, the “hERG current change (%, negative = inhibition) at 10uM” value came out at 11.6%.

For `Cc1ccccc1-n1c(Cc2cccs2)n[nH]c1=S`, the “hERG current change (%, negative = inhibition) at 10uM” value came out at 14.3%.

`Cc1ccccc1OCC(O)Cn1c(NCc2ccco2)nc2c1c(=O)[nH]c(=O)n2C` (stereo not shown): the “hERG current change (%, negative = inhibition) at 10uM” value is listed as 4.8%. With `Cc1cc(=O)oc2cc(NC(=O)c3ccccc3OC(F)F)ccc12` the figure was 26.9%. In the case of `COc1ccc(NC(=O)CSc2ncn[nH]2)c([N+](=O)[O-])c1`, the “hERG current change (%, negative = inhibition) at 10uM” value was -4.71%. Next, `CCc1ccc(NC2=NC(C(=O)NC3CCCCC3)CC(=O)N2)cc1` (stereo not shown): 14.9%; `O=C(Nc1ccc(N2CCCC2)c(Cl)c1)c1ccc2c(c1)OCCO2`: 11.8%; `CCn1c(SCC(=O)NC(=O)c2ccccc2OC)nc2ccccc21`: -70.8%. Next, `C=CCn1c(SCC(=O)Nc2cc(C)on2)nc2sc(CC)cc2c1=O`: 1.3%. With `FC(F)(F)c1cccc(CNC2c3ccccc3-c3ccccc32)c1.O=C(O)C(=O)O` the figure was 20.4%; with `CN(CC(=O)Nc1ccc(Cl)cc1)C(=O)c1ccc(-n2cncn2)c([N+](=O)[O-])c1`, -70.3%; with `O=c1c2ccccc2nc(-c2ccccc2)n1CCCn1ccnc1`, -31.9%.

On to `CCN(CC)CCOC(=O)c1ccc(NC(=O)CCNC(=O)Cn2ccc3ccccc3c2=O)cc1`, for which the “hERG current change (%, negative = inhibition) at 10uM” value is recorded as 11.8%. With `OCCN1CCN(c2ncnc3c2sc2nc(N4CCOCC4)c4c(c23)CCC4)CC1` the figure was -22.1%; with `Cc1ccc(NC(=O)C(C)Oc2ccccc2)cc1S(=O)(=O)N1CCCCCC1` (stereo not shown), -7.7%; with `COc1ccc(S(=O)(=O)N2CCN(C(c3ccccc3)c3ccccc3)CC2)cc1NC(C)=O`, 21.2%. As to `COC(=O)C1CCN(Cc2cc(=O)oc3cc(OC)ccc23)CC1`, the “hERG current change (%, negative = inhibition) at 10uM” value is on record as -17.8%. Next, `CCCCOc1ccc(-c2c(C(=O)Nc3ccccc3)c(C)[nH]c(=S)c2C#N)cc1`: 12.1%. With `COc1ccc(C(=O)N2N=C(c3ccc(NS(C)(=O)=O)cc3)CC2c2cccs2)cc1` (stereo not shown) the figure was -10.6%; with `CN1CCN(c2nc(Nc3ccc(F)cc3)nc(Nc3ccc(F)cc3)n2)CC1`, -60.5%; with `N#Cc1nc(-c2ccccc2Cl)oc1NCc1ccco1`, -8.28%. For `CCOCCCNC(=S)N1CCCN(c2nc3cc(C)cc(C)c3cc2C#N)CC1`, the “hERG current change (%, negative = inhibition) at 10uM” value was -55.6%. With `O=C(Nc1ccccc1F)c1ccc2c(c1)OCO2`, the “hERG current change (%, negative = inhibition) at 10uM” value is listed as 15.7%. Regarding `Cc1cc(NCc2ccccn2)nc2ccccc12`, the “hERG current change (%, negative = inhibition) at 10uM” value was determined as -15.4%. Next, `O=C(c1ccc(Br)o1)N1CCC(Cc2ccccc2)CC1`: -10.5%; `CCc1ccc(NC(=O)C2CCCN(S(C)(=O)=O)C2)cc1` (stereo not shown): 21.3%. Next, `Cc1nc(SCC(=O)O)c(C#N)c2c1CCCC2`: -10.9%. With `CCCCOc1ccc(Nc2cc(Cl)ccc2C(=O)O)cn1` the figure was 23.5%; with `CC(C)=CCN1CCN(Cc2cn(C(C)C)c3ccccc23)CC1CCO` (stereo not shown), -10.5%.

Turning to `O=C(CSc1nncc(=O)[nH]1)NC1CCCCC1`, the “hERG current change (%, negative = inhibition) at 10uM” value is on record as 27%. With `Cl.NC(=NCCc1ccccc1)NC(=O)c1cc(Cl)ccc1O` the figure was -2.39%. Turning to `CCOc1ccc2nc(NCCNC(=S)NCCCN(C)C)c(C#N)cc2c1`, the “hERG current change (%, negative = inhibition) at 10uM” value is on record as 1.89%. With `Cn1cnc2cc(NCc3ccccc3Cl)ccc21` the figure was -35%.

On to `OC1CN=C2CCCc3c2n(c2ccc(Cl)cc32)C1` (stereo not shown), for which the “hERG current change (%, negative = inhibition) at 10uM” value is reported as -72.3%. Next, `COc1ccc(NC(=S)NC(=O)C2CCC2)cc1`: 7.29%; `O=C(N/C(=C\c1ccc(Br)cc1)C(=O)N1CCCC1)c1ccccc1F`: -71.8%; `COc1ccc(/C=N/NC(=O)c2ccc3nc[nH]c3c2)cc1OC`: 20.7%.

For the compound `CCOc1ccccc1NC(=O)NCc1ccco1`, the “hERG current change (%, negative = inhibition) at 10uM” value is given as 8.52%. Regarding `CC1CN(CCOc2ccc(F)cc2)CC(C)O1.O=C(O)C(=O)O` (stereo not shown), the “hERG current change (%, negative = inhibition) at 10uM” value is listed as 6.81%.

Regarding `O=NN1CCN(c2ccncc2S(=O)(=O)N2CCCCC2)CC1`, the “hERG current change (%, negative = inhibition) at 10uM” value is reported as 10.6%.

As for `CCOC(=O)N1CCN(Cc2nc(N)nc(Nc3ccc(C)cc3C)n2)CC1`, the “hERG current change (%, negative = inhibition) at 10uM” value is given as -16.7%. Take `CN(C)Cc1nc2ccccc2c(=O)n1Cc1nc(-c2cccc([N+](=O)[O-])c2)cs1`: the “hERG current change (%, negative = inhibition) at 10uM” value is reported as -36.9%. Next, `CC(C)N1CCN(Cc2ccccc2-c2ccco2)CC1CCO` (stereo not shown): -35.3%.

Consider `CCn1c(=N)n(CC(O)c2ccco2)c2ccccc21.Cl` (stereo not shown), for which the “hERG current change (%, negative = inhibition) at 10uM” value was -30.7%.

`CCc1cc(=O)oc2cc(OCC(=O)NCCCn3ccnc3)c(Cl)cc12`: the “hERG current change (%, negative = inhibition) at 10uM” value is recorded as -28.5%. Turning to `COc1ccc(F)c(CN2CCN(CCc3ccccc3)C(CCO)C2)c1` (stereo not shown), the “hERG current change (%, negative = inhibition) at 10uM” value is given as -55.9%.

For the compound `CCc1nnc(NC(=O)C(NC(=O)c2ccccc2Cl)C(C)C)s1` (stereo not shown), the “hERG current change (%, negative = inhibition) at 10uM” value stood at 0.192%. With `COc1cc(C(=O)NCC2CCCCC2)cc(OC)c1OC` the figure was -67.3%.

In the case of `CC(C)Cn1nc(C(=O)Nc2cccc(C(=O)NC3CC3)c2)c2ccccc2c1=O`, the “hERG current change (%, negative = inhibition) at 10uM” value is on record as -71.6%. With `O=C(COc1c(Br)cc(Br)c2cccnc12)N1CCc2ccccc2C1` the figure was 8.07%; with `Cc1ccc(NC(=O)CC(=O)Nc2ccc(C)c(C)c2)cc1C`, 11.7%. Next, `Cl.NCCSC1CC(=O)N(c2ccc(F)cc2)C1=O` (stereo not shown): 17%. Next, `Cc1cc(C)nc(NS(=O)(=O)c2ccc(N3Cc4ccccc4C3=O)cc2)n1`: 12.2%; `O=C(c1cc2nc(-c3ccccc3)cc(-c3ccccc3)n2n1)N1CCN(C(=O)c2ccco2)CC1`: -56.9%; `Cc1ccc2nc(N(CCN(C)C)C(=O)c3ccc4c(c3)OCCO4)sc2c1.Cl`: -44.6%. On to `O=[N+]([O-])c1cccc(N(CC(O)CN2CCCC2)S(=O)(=O)c2ccccc2)c1` (stereo not shown), for which the “hERG current change (%, negative = inhibition) at 10uM” value was -62.4%. `CCOC(=O)c1ccc(NCc2ccncc2)cc1`: the “hERG current change (%, negative = inhibition) at 10uM” value is recorded as -1.66%.

As to `CCN(CCN1CCCC1)C(=O)C1CCC(=O)N(CCCN2CCOCC2)C1` (stereo not shown), the “hERG current change (%, negative = inhibition) at 10uM” value was 12.8%. With `Cc1cc(C)nc(N2CCC(C(=O)NC3CCCc4ccccc43)CC2)n1` (stereo not shown) the figure was 17.6%; with `CN1CCN(CCCNC(=O)c2cc3c(=O)oc4ccccc4c3s2)CC1`, -14.2%; with `O=S(=O)(NCC(c1cccnc1)N1CCOCC1)c1ccc(Cl)cc1` (stereo not shown), 4.89%. With `COc1cc(C(O)CN)ccc1O.Cl` (stereo not shown) the figure was 3.21%. For `O=C(c1ccc2c(c1)OCO2)C1CCCN(Cc2cc(F)ccc2-n2cccn2)C1` (stereo not shown), the “hERG current change (%, negative = inhibition) at 10uM” value is recorded as -74.9%.

In the case of `O=C(Nc1ccc(F)cc1F)NC1CCN(S(=O)(=O)c2ccc(F)cc2)CC1`, the “hERG current change (%, negative = inhibition) at 10uM” value is given as 9.78%. Next, `CCN1CCN(c2ccc(S(=O)(=O)N3CCCCC3)cc2NC(=O)c2cccc(NC(C)=O)c2)CC1`: -71.3%; `Cc1cccnc1NC(=O)c1ccc(Cl)c(S(=O)(=O)N2CCCC2)c1`: -9.58%; `CC(=O)Oc1ccccc1C(=O)N(C1CCCCC1)C1CCCCC1`: 15.3%. With `CCN1CCN(c2ccc(S(=O)(=O)N3CCOCC3)cc2NC(=O)c2ccc(C(F)(F)F)cc2)CC1` the figure was -44.2%; with `CCOC(=O)C1=C(C)N(C)C(=S)NC1c1cc(OC)ccc1OC` (stereo not shown), 3.73%; with `COc1ccc(OC)c(NC(=O)C23CC4CC(C2)CC(n2cnc(Br)n2)(C4)C3)c1`, -41.2%.

These data come from paper PMC4336329 (PLoS ONE, 2015).
